Screens (PubChem BioAssay)
A selection: hits, their analogues and other compounds. The true share with any hit is near 4.1%.
Sm TGR inh: qHTS Assay for the Inhibitors of Schistosoma Mansoni Peroxiredoxins. AID 485364, 2010. 360,000 compounds, 3% hits. purified TGR, DTNB reduction, TNB absorbance 405 nm. Schistosoma mansoni thioredoxin glutathione reductase (TGR), Q962Y6. Potency, µM (top dose mostly 114 µM), usual class: inhibitors; note: nearly all actives have a fitted effect of over 60% in size
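TGR 20 nM + NADPH 100 uM (dispensed conc.), cpd preinc 15 min RT; start with NADPH (500 uM addition) then DTNB (15 mM addition). Kinetic TNB absorbance, 405 nm filter. Four-parameter Hill fit across titration.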
FMDV antiviral: High Throughput Screening for Foot and Mouth Disease Virus Antivirals; FMDV antiviral cell-based qHTS; 410,000 compounds, 1.2% hits; Potency, µM (top dose mostly 57.9 µM), hits mostly inhibitors; AID 1159524, 2015; calls by dose curve; tested in HEK293T cells; note: read-out not given here; nearly all actives have a fitted effect of over 45% in size
AmpC no deterg: qHTS Inhibitors of AmpC Beta-Lactamase (assay without detergent); 330,000 compounds, 0.52% hits; Potency, µM (doses to about 57.1 µM), hits mostly inhibitors; AmpC nitrocefin hydrolysis, absorbance 480 nm, 0.0001% Triton; P00811; note: nearly all actives have a fitted effect of over 20% in size
Target sequence (P00811 whole entry, looked up): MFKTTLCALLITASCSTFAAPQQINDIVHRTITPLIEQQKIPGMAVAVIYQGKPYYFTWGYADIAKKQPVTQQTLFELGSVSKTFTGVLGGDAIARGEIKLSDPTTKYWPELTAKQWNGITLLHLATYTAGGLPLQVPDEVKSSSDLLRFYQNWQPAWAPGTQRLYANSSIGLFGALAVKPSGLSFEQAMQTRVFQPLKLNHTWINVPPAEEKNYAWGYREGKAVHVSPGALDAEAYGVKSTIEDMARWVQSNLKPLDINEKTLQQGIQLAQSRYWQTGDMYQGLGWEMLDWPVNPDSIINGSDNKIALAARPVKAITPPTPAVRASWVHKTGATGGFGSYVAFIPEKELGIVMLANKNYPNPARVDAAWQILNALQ
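AmpC (5.3 nM in the dispensed reagent) in 20 mM phosphate pH 7.0 with 0.01% (detergent screen) or 0.0001% Triton X-100 was preincubated with compounds for 15 min at room temperature. Nitrocefin was then added from an 800 uM solution, and hydrolysis was followed at 480 nm.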
AmpC inh detg: qHTS Inhibitors of AmpC Beta-Lactamase (assay with detergent); AmpC hydrolysis of nitrocefin, absorbance 480 nm, 0.01% Triton; 370,000 compounds, 0.041% hits; Potency, µM (doses to about 114 µM), usual class: inhibitors; AID 485294, 2010; note: nearly all actives have a fitted effect of over 25% in size
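AmpC (5.3 nM in the dispensed reagent) in 20 mM phosphate pH 7.0 with 0.01% (detergent screen) or 0.0001% Triton X-100 was preincubated with compounds for 15 min at room temperature. Nitrocefin was then added from an 800 uM solution, and hydrolysis was followed at 480 nm.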
AMA1-RON2 inh: qHTS for Inhibitors of AMA1-RON; Towards Development of Antimalarial Drug Lead: Primary Screen | Plasmodium falciparum AMA1 (3D7) - RON2 peptide interaction | AlphaScreen AMA1-biotinylated RON2 peptide binding | Potency, µM (series often up to 58.2 µM), actives largely listed as inhibitors | 360,000 compounds, 0.2% hits | AID 720542, 2013; note: nearly all actives have a fitted effect of over 45% in size
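AMA1 (3D7) with his tag at 25 nM final met compounds first, then biotinylated RON2 peptide at 25 nM; detection used donor plus acceptor beads, 10 µg/mL apiece, read by AlphaScreen after 30 min at room temperature.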
Of the large screens only hits and unclear results are named; the others gave an inactive call. Unless noted, calls come from the whole dose curve; as a rule, active = well fitted curve in the direction sought with a large enough effect; inconclusive = small, poorly fitted or top-dose-only effect, or another doubt; inactive = no such curve, though single readings can be large; an effect the other way counts as inactive or inconclusive.

CS(=O)(=O)c1ncc(Cl)c(C(=O)N2CCN(c3cccc(Cl)c3)CC2)n1	Sm TGR inh 3.5µM, FMDV antiviral 18µM (no result: AmpC no deterg, AMA1-RON2 inh)
O=C(N[C@@H](Cc1ccc(O)cc1)C(=O)O)c1cccnc1	Sm TGR inh 50µM
O=C(c1ccc(CS(=O)c2ccccc2Cl)o1)N1CCN(c2ccccc2F)CC1 (stereo not given)	none (no result: AmpC no deterg, AMA1-RON2 inh)
COc1ccc2c(c1)CC/C(=C\C=C\c1ccccc1OC)C2=O	Sm TGR inh 28µM
Cc1ccc(NC(=O)Cn2c(/C=C/c3ccccc3)nc3ccccc32)cc1C	AmpC no deterg 8.9µM
COc1ccc(Cn2c(-c3ccco3)nc3c(c(=O)c4ccccc4n3C)c2=O)cc1	Sm TGR inh 50µM
COc1ccc(-c2cn[nH]c2-c2ccc(OCc3ccccc3F)cc2O)cc1OC	FMDV antiviral inconclusive
Cc1ccc(C(=O)O)cc1-n1c(C)ccc1-c1ccccc1	Sm TGR inh 32µM (no result: AmpC no deterg, AMA1-RON2 inh)
O=C(Nc1cccc(-c2ccc(N3CCOCC3)nn2)c1)c1cccc(Cl)c1	none (no result: Sm TGR inh, AmpC no deterg, AmpC inh detg)
CC(=O)OC1CC2C(C)(C)C(=O)C=C[C@]2(C)C2CC[C@]3(C)C(=CC(=O)OC3c3ccoc3)[C@]12C (stereo not given in full)	FMDV antiviral 25µM (no result: Sm TGR inh, AmpC no deterg, AmpC inh detg, AMA1-RON2 inh)
COc1ccc2c(c1)c(=O)c(C(=O)c1ccc(Cl)cc1)cn2CC(=O)Nc1ccc2c(c1)OCO2	none (no result: AmpC no deterg, AMA1-RON2 inh)
CCCN(CCC)CCCNC(=O)c1cc2c(=O)oc3ccc(C)cc3c2s1	none (no result: AmpC no deterg, AMA1-RON2 inh)
COc1ccc2[nH]cc(CC(N)C(=O)O)c2c1 (stereo not given)	none (no result: Sm TGR inh, AmpC no deterg, AmpC inh detg, AMA1-RON2 inh)
CCc1nc2ccccc2c(C(=O)OCC(=O)NCc2ccco2)c1C	Sm TGR inh 35µM
Cc1ccc(CNC(=O)Cn2c(=O)cc(-c3ccccc3)c3c(C)nn(C)c32)cc1	none (no result: AmpC no deterg, AMA1-RON2 inh)
CCc1ccccc1NC(=O)CN1C(=O)c2ccccc2Sc2ncccc21	none (no result: AmpC no deterg, AMA1-RON2 inh)
CN(c1ccccc1)S(=O)(=O)c1cccc(C(=O)N2CCN(c3ccccn3)CC2)c1	FMDV antiviral 40µM, AmpC inh detg inconclusive
COC(=O)c1sccc1S(=O)(=O)N(CC(=O)NCc1ccc(F)cc1)c1ccccc1	none (no result: AmpC no deterg, AMA1-RON2 inh)
CSc1cccc(NC(=S)N2CCC(N(C)C(C)C)CC2)c1	none
Cc1cccc(C(=O)N[C@H]2CC[C@@H](n3cc(C(=O)N4CCCC4)nn3)CC2)c1	none (no result: Sm TGR inh, AmpC no deterg, AmpC inh detg, AMA1-RON2 inh)
O=c1c2ccccc2nc(/C=C/c2cccnc2)n1Cc1ccccc1	AMA1-RON2 inh 32µM
O=C(CSc1nc2ccc([N+](=O)[O-])cc2[nH]1)c1ccc2ccccc2c1	none
COc1ccc2c(c1)C(=O)/C(=C/C=C/c1ccccc1)CC2	Sm TGR inh 45µM, AmpC inh detg inconclusive
Cc1cccc(CSc2nc3ccncc3n2CC(=O)Nc2ccc(C)c(C)c2)c1	AmpC no deterg 3.2µM (no result: FMDV antiviral, AMA1-RON2 inh)
C=C(C(=O)O)[C@@H]1CC[C@@]2(C)CCC[C@](C)(O)[C@@H]2C1	none (no result: Sm TGR inh, AmpC no deterg, AmpC inh detg, AMA1-RON2 inh)
CC1CCN(C(c2ccc(N(C)C)cc2)c2nnnn2C(C)(C)C)CC1 (stereo not given)	Sm TGR inh 5.6µM, AmpC inh detg inconclusive, AMA1-RON2 inh inconclusive
CCCCS(=O)(=O)/C=C\C=C/S(=O)(=O)CCCC	Sm TGR inh 2.2µM, FMDV antiviral inconclusive
O=C(Nc1cccc(-c2ccc(N3CCOCC3)nn2)c1)c1ccc(Cl)cc1	AmpC no deterg 32µM, AmpC inh detg inconclusive
O=C1NC(=O)C(=Cc2ccc(-c3ccccc3[N+](=O)[O-])o2)C(=O)N1	FMDV antiviral 35µM, AMA1-RON2 inh inconclusive
CCCCOc1ccc(C(=O)NCC(=O)NCCOc2ccccc2)cc1	AmpC no deterg 35µM, AmpC inh detg inconclusive
CS(=O)(=O)N1N=C(c2cccs2)CC1c1ccco1 (stereo not given)	Sm TGR inh 7.9µM
COCCn1c(=O)cnc2cnc(N3CCNCC3)nc21	none (no result: Sm TGR inh, AmpC no deterg, AmpC inh detg, AMA1-RON2 inh)
CCOC(=O)C1CCCN(C(=O)c2ccc3c(c2)N(Cc2cccc(Cl)c2)C(=O)c2ccccc2S3(=O)=O)C1 (stereo not given)	none (no result: AmpC no deterg, AMA1-RON2 inh)
O=C(CCN1CCc2ccccc2C1)c1ccc2c(c1)OCCO2	Sm TGR inh 0.28µM
Cc1cc(N2C(=O)CC(N3CCC(n4c(=O)[nH]c5ccccc54)CC3)C2=O)no1 (stereo not given)	Sm TGR inh 22µM
Cn1c(=O)c2c(n3c4ccccc4nc13)NC(=O)CC2c1cccc(F)c1 (stereo not given)	none (no result: AmpC no deterg, AMA1-RON2 inh)
CC1CCN(C(=O)Cn2cc(SCc3cccc(F)c3)c3ccccc32)CC1	none (no result: AmpC no deterg, AMA1-RON2 inh)
Cc1cccc(N2C(=O)CC(Sc3nccc(C)n3)C2=O)c1 (stereo not given)	none
CSc1nnc(C)c(=O)n1COC(=O)/C=C/c1ccccc1	Sm TGR inh inconclusive, FMDV antiviral inconclusive
COc1ccc(CNC(=O)/C=C/c2ccco2)cc1OC	Sm TGR inh 3.2µM
COc1cc(OC)c(NC(=O)c2cnn(-c3ccccc3)c2-n2cccc2)cc1Cl	none (no result: AmpC no deterg, AMA1-RON2 inh)
COc1ccc(Cl)cc1N1C(=O)[C@@H]2C[C@H]1CN2Cc1nc2ccccc2nc1C	none (no result: Sm TGR inh, AmpC no deterg, AmpC inh detg, AMA1-RON2 inh)
CCc1nc2ccccc2c(C(=O)OCC(=O)Nc2ccc(NC(C)=O)cc2)c1C	FMDV antiviral 32µM (no result: Sm TGR inh, AmpC inh detg)
CCCCOc1ccc(C(=O)NCC(=O)NCc2ccccn2)cc1	none
